Measurements taken from PubChem BioAssay AID1159580 (chemical genetic matrix, 2015).
“And” between values parts separate entries of the source, which are not always exact repeats. Equal entries are not always repeated. Hit rate of the full screen: of about 5,500 compounds, about 2,000 (36%) were called active. Another 18% or so got no clear call; they are omitted. Rule as the data show it: active = normalized growth mostly below about 0.91 (no sharp cut-off); inconclusive = no clear call, values can overlap the other calls; inactive = mostly above about 0.92. This is one part of the list.

Experiment: chemical genetic growth profiling, strain panel (AID 1159580);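 also: tested at 20 µM; growth read once vehicle control cultures reached saturation at 30 °C; 1 = growth at the plate median or of vehicle wells; lower values mean less growth of the strain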
Conditions: S. cerevisiae deletion strains, growth OD

Measured: normalized growth

CN(C)C(=O)Oc1cccc([N+](C)(C)C)c1
inactive: locus YAL021C, strain ccr4, stronger effect = lower value 0.987 | locus YAL026C, strain drs2, stronger effect = lower value 1 | locus YAL030W, strain snc1, stronger effect = lower value 1 | locus YAL040C, strain CLN3, stronger effect = lower value 1 | locus YBL061C, strain skt5, stronger effect = lower value 1.01 | locus YBR009C, strain hhf1, stronger effect = lower value 1 | locus YBR021W, strain FUR4, stronger effect = lower value 0.992 | locus YBR023C, strain chs3, stronger effect = lower value 0.988 | locus YBR171W, strain sec66, stronger effect = lower value 0.992 | locus YBR229C, strain ROT2, stronger effect = lower value 0.985 | locus YBR231C, strain swc5, stronger effect = lower value 0.988 | locus YBR279W, strain paf1, stronger effect = lower value 1 | locus YCL011C, strain gbp2, stronger effect = lower value 0.996 | locus YCL016C, strain dcc1, stronger effect = lower value 0.992 | locus YCL029C, strain bik1, stronger effect = lower value 0.978 | locus YCL061C, strain MRC1 (second series), stronger effect = lower value 1 | locus YCL061C, strain MRC1, stronger effect = lower value 0.996 | locus YCL069W, strain vba3, stronger effect = lower value 1 | locus YCR088W, strain abp1, stronger effect = lower value 0.99 | locus YDL005C, strain med2, stronger effect = lower value 0.983 | locus YDL035C, strain GPR1, stronger effect = lower value 0.997 | locus YDL040C, strain nat1, stronger effect = lower value 0.992 | locus YDL074C, strain BRE1, stronger effect = lower value 1.05 | locus YDL101C, strain DUN1, stronger effect = lower value 0.986 | locus YDL134C, strain PPH21, stronger effect = lower value 0.987 | locus YDL185W, strain tfp1, stronger effect = lower value 0.98 | locus YDL192W, strain arf1, stronger effect = lower value 0.98 | locus YDR001C, strain nth1, stronger effect = lower value 0.998 | locus YDR069C, strain doa4, stronger effect = lower value 0.978 | locus YDR101C, strain arx1, stronger effect = lower value 0.977 | locus YDR137W, strain rgp1, stronger effect = lower value 1.01 | locus YDR150W, strain NUM1, stronger effect = lower value 1 | locus YDR159W, strain sac3, stronger effect = lower value 0.978 | locus YDR162C, strain NBP2, stronger effect = lower value 0.999 | locus YDR195W, strain ref2 1.01 | locus YDR297W, strain sur2, stronger effect = lower value 0.996 | locus YDR318W, strain mcm21, stronger effect = lower value 0.98 | locus YDR334W, strain swr1, stronger effect = lower value 1 | locus YDR335W, strain msn5, stronger effect = lower value 1.01 | locus YDR363W, strain ESC2, stronger effect = lower value 1.04 | locus YDR388W, stronger effect = lower value 0.986 | locus YDR392W, strain spt3, stronger effect = lower value 0.996 | locus YDR502C, strain sam2, stronger effect = lower value 0.977 | locus YEL003W, strain gim4, stronger effect = lower value 1.01 | locus YEL037C, strain rad23, stronger effect = lower value 0.998 | locus YEL061C, strain CIN8 (second series), stronger effect = lower value 1 | locus YEL061C, strain CIN8, stronger effect = lower value 0.994 | locus YER002W, strain NOP16, stronger effect = lower value 1.01 | locus YER015W, strain faa2, stronger effect = lower value 1 | locus YER016W, strain bim1, stronger effect = lower value 1.01 | locus YER110C, stronger effect = lower value 0.991 | locus YER111C, strain swi4, stronger effect = lower value 1.02 | locus YER155C, strain BEM2 (second series), stronger effect = lower value 1.01 | locus YER155C, strain BEM2, stronger effect = lower value 0.974 | locus YER167W, strain BCK2, stronger effect = lower value 0.987 | locus YFR010W, strain ubp6, stronger effect = lower value 0.996 | locus YGL078C, strain dbp3, stronger effect = lower value 0.983 | locus YGL086W, strain mad1, stronger effect = lower value 0.997 | locus YGL167C, strain pmr1, stronger effect = lower value 1.07 | locus YGL173C, strain kem1, stronger effect = lower value 1.01 | locus YGL227W, strain vid30, stronger effect = lower value 0.992 | locus YGL240W, strain doc1, stronger effect = lower value 0.986 | locus YGL248W, strain PDE1, stronger effect = lower value 0.993 | locus YGL253W, strain hxk2, stronger effect = lower value 1.01 | locus YGR135W, strain pre9, stronger effect = lower value 0.981 | locus YGR229C, strain SMI1, stronger effect = lower value 1.02 and 1.01 | locus YGR252W, strain gcn5, stronger effect = lower value 1.06 | locus YHR013C, strain ard1, stronger effect = lower value 1.02 | locus YHR027C, strain rpn1, stronger effect = lower value 0.99 | locus YHR030C, strain SLT2, stronger effect = lower value 0.992 and 0.979 | locus YHR079C, strain IRE1 (second series), stronger effect = lower value 0.979 | locus YHR079C, strain IRE1, stronger effect = lower value 0.961 | locus YHR094C, strain hxt1, stronger effect = lower value 0.989 | locus YHR129C, strain ARP1, stronger effect = lower value 0.989 | locus YHR142W, strain chs7, stronger effect = lower value 1.03 | locus YHR200W, strain rpn10, stronger effect = lower value 0.981 | locus YIL066C, strain RNR3, stronger effect = lower value 0.996 | locus YIL073C, strain SPO22, stronger effect = lower value 0.965 | locus YIL125W, strain kgd1, stronger effect = lower value 0.998 | locus YIR030C, strain dcg1, stronger effect = lower value 0.983 | locus YJL092W, strain hpr5, stronger effect = lower value 0.996 | locus YJL095W, strain BCK1 (second series), stronger effect = lower value 0.996 | locus YJL095W, strain BCK1, stronger effect = lower value 1.01 and 0.988 | locus YJL115W, strain asf1, stronger effect = lower value 1 | locus YJL129C, strain trk1, stronger effect = lower value 0.987 | locus YJL134W, strain LCB3, stronger effect = lower value 0.986 | locus YJL154C, strain vps35, stronger effect = lower value 1.01 | locus YJL164C, strain tpk1, stronger effect = lower value 1.01 | locus YJL166W, strain qcr8, stronger effect = lower value 0.999 | locus YJL168C, strain set2, stronger effect = lower value 0.988 | locus YJL187C, strain SWE1 (second series), stronger effect = lower value 0.987 | locus YJL187C, strain SWE1, stronger effect = lower value 0.992 | locus YJR043C, strain POL32, stronger effect = lower value 1.02 | locus YJR066W, strain TOR1, stronger effect = lower value 0.947
